For 23 compounds, Potency and activation results are on record in PubChem BioAssay (NCATS).

Values joined by “and” are separate entries in the source; they are usually repeats but may differ in a detail not shown here. Equal values may be shown once. Records with an inconclusive call do not appear. Values without a mark were called inactive. Active and inactive are the calls of the source. Unless noted, the call rests on the fitted dose curve.
Potency means the concentration at half of the fitted maximal effect.

A short description of the first assay: qHTS assay for small molecule activators of the nuclear factor-kappa B (NF-kB) signaling pathway (AID 651749; active means well fitted activation curve with a large enough effect in the signal ratio; the % refers to the signal ratio; on activation: % of control where 0% means no effect). To be noted: NF-kB-bla ME-180 cells, beta-lactamase FRET ratio, 16 h; activation: hits give high values. Summed up:
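Incubation lasted 16 hr at 37C in 5% CO2 after 23 nL compound addition to ME-180 NF-kB-bla cells. Activation appears as beta-lactamase-mediated FRET loss.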
Background: In qHTS, concentration-response curves come from the screen itself.
For the compound `CC(CN1c2ccccc2Sc2ccccc21)N(C)C` (stereo not given), the Potency was 25.1 µM (active).
In the case of `CC(O)CN(CCN(CC(C)O)CC(C)O)CC(C)O` (stereo not given), the activation was -0.0736%.
Take `Nc1ccc(S(=O)(=O)Nc2nccs2)cc1`: the activation was 0.351%.
For the compound `C[C@]12C[C@H](O)[C@H]3[C@@H](CCC4=CC(=O)CC[C@@]43C)[C@@H]1CC[C@@H]2C(=O)CO`, the activation is -1.35% and 0.404%.
Still for that read-out and setting: with `Cc1c(O)cccc1C(=O)N[C@@H](CSc1ccccc1)[C@H](O)CN1C[C@H]2CCCC[C@H]2C[C@H]1C(=O)NC(C)(C)C` the figure was 4.91%; with `CC1=C(/C=C/C(C)=C/C=C/C(C)=C/C(=O)O)C(C)(C)CCC1`, -2.87% and -2.33%.
In the case of `CC1(C)[C@@H]2CC[C@@]1(C)C(=O)C2`, the activation is -0.497%.
As to `CCCCC(CC)COC(=O)c1ccccc1O` (stereo not given), the activation is -1.39%.
In the case of `O=S(=O)(O)NC1CCCCC1`, the activation was -0.941%.
As to `CC(O)COc1ccccc1` (stereo not given), the activation is -2.71%.
The same measure, in the same setting: in the case of `COc1ccc(Cl)cc1C(=O)NCCc1ccc(S(=O)(=O)NC(=O)NC2CCCCC2)cc1` it was -2.47%; in that of `CCCc1c(OCCCCc2nn[nH]n2)ccc(C(C)=O)c1O`, -0.919%.
Regarding `NC(=O)N/N=C/c1ccc([N+](=O)[O-])o1`, the activation is -2.02% and 0.212%.
Consider `COc1ccccc1O`, for which the activation is -1.13% and -0.291% and -0.304%.
With `CNC(=O)Oc1ccc2c(c1)[C@]1(C)CCN(C)[C@@H]1N2C`, the activation was 1%.
On to `Oc1cccc(O)c1`, for which the activation is -1.45%.
On to `NCCNCCNCCNCCN`, for which the activation is -1.8% and -0.273%.
Turning to `Cc1cccc(Nc2cc(Cl)nc(SCC(=O)O)n2)c1C`, the activation is 3.82%.
As for `C[C@]12CC[C@@H]3c4ccc(O)cc4CC[C@H]3[C@@H]1CCC2=O`, the activation is -1.43%.

A further assay can be described thus: qHTS assay for small molecule disruptors of the mitochondrial membrane potential - 1 hr assay (AID 651754). Further: nearly all actives have a fitted effect of over 35% in size. Particulars: series mostly up to 92.2 µM. Put shortly: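 Steps: seed HepG2 cells and let attach overnight; pin-transfer compound or vehicle; incubate 1 hr at 37C; add Mito-MPS dye for 30 min; read two-channel fluorescence for monomer and aggregate forms.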
For `Cc1c(O)cccc1C(=O)N[C@@H](CSc1ccccc1)[C@H](O)CN1C[C@H]2CCCC[C@H]2C[C@H]1C(=O)NC(C)(C)C`, the Potency is 42.2 µM (active).
Turning to `Cc1cc2nc3c(=O)[nH]c(=O)nc-3n(C[C@H](O)[C@H](O)[C@H](O)CO)c2cc1C`, the Potency is 5.96 µM (active).
For `[Cl][In]([Cl])[Cl]`, the Potency result was “inactive”.
Take `COC(=O)C1=C(C)NC(C)=C(C(=O)OC)C1c1ccccc1[N+](=O)[O-]`: the Potency entry was “inactive”.
Consider `Oc1cccc(O)c1`, for which the Potency result was “inactive”.
With `CCCCCCCCCCCCOS(=O)(=O)O`, the Potency result is “inactive”.
